From ChEMBL document CHEMBL1961873, “Compounds: GSK PKIS; Assays: Nanosyn kinase panel” (2012)

Legend:
[1] = molecular target: Serine/threonine-protein kinase MARK2 (Homo sapiens) (UniProt Q7KZI7); conditions: at 1 µM
[2] = molecular target: PAS domain-containing serine/threonine-protein kinase (Homo sapiens) (UniProt Q96RG2); conditions: at 0.1 µM
[3] = molecular target: PAS domain-containing serine/threonine-protein kinase (Homo sapiens) (UniProt Q96RG2); conditions: at 1 µM
[4] = molecular target: Phosphorylase b kinase gamma catalytic chain, skeletal muscle/heart isoform (Homo sapiens) (UniProt Q16816); conditions: at 0.1 µM
Chain of Phosphorylase b kinase gamma catalytic chain, skeletal muscle/heart isoform (Homo sapiens) (Q16816 whole entry, looked up, canonical isoform): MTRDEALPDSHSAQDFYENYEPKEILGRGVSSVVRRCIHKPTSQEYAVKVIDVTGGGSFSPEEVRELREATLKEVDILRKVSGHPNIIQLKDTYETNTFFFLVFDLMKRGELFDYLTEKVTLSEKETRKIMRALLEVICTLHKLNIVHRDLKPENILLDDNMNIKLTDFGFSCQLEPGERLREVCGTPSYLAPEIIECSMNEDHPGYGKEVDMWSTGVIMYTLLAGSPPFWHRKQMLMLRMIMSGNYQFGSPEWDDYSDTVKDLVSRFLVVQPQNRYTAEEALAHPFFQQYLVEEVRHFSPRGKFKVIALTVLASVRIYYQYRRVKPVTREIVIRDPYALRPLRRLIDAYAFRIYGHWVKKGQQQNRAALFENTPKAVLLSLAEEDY

[5] = molecular target: Phosphorylase b kinase gamma catalytic chain, skeletal muscle/heart isoform (Homo sapiens) (UniProt Q16816); conditions: at 1 µM
[6] = molecular target: T1, Phosphorylase b kinase gamma catalytic chain, liver/testis isoform (Homo sapiens) (UniProt P15735); conditions: at 0.1 µM
T1 sequence (whole entry): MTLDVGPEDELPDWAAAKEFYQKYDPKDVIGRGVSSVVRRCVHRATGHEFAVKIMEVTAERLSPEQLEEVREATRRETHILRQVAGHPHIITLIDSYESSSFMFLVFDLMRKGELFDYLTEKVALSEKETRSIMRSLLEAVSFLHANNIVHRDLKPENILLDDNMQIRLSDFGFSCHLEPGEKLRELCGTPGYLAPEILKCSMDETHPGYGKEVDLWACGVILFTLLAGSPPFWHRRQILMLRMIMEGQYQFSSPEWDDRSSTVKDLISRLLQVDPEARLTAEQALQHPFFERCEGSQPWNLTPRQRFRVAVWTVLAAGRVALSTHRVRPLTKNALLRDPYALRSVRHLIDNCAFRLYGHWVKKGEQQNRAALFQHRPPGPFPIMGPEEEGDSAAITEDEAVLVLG

[7] = molecular target: T1, Phosphorylase b kinase gamma catalytic chain, liver/testis isoform (Homo sapiens); conditions: at 1 µM
[8] = molecular target: Serine/threonine-protein kinase pim-1 (Homo sapiens) (UniProt P11309); conditions: at 0.1 µM
[9] = molecular target: Serine/threonine-protein kinase pim-1 (Homo sapiens) (UniProt P11309); conditions: at 1 µM
[10] = molecular target: Serine/threonine-protein kinase pim-2 (Homo sapiens) (UniProt Q9P1W9); conditions: at 0.1 µM
Chain of Serine/threonine-protein kinase pim-2 (Homo sapiens) (Q9P1W9 whole entry, looked up): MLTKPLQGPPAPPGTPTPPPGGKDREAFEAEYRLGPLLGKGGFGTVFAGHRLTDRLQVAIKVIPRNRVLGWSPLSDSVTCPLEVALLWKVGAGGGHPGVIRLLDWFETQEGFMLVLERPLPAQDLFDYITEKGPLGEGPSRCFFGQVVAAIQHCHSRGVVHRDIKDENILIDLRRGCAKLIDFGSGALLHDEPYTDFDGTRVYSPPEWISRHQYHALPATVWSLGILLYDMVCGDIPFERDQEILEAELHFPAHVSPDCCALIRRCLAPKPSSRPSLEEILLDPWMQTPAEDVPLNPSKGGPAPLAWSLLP

[11] = molecular target: Serine/threonine-protein kinase pim-2 (Homo sapiens) (UniProt Q9P1W9); conditions: at 1 µM
[12] = molecular target: Serine/threonine-protein kinase pim-3 (Homo sapiens) (UniProt Q86V86); conditions: at 0.1 µM
[13] = molecular target: Serine/threonine-protein kinase pim-3 (Homo sapiens) (UniProt Q86V86); conditions: at 1 µM
[14] = molecular target: T2, MAP kinase-activated protein kinase 5 (Homo sapiens) (UniProt Q8IW41); conditions: at 0.1 µM
T2 sequence (whole entry): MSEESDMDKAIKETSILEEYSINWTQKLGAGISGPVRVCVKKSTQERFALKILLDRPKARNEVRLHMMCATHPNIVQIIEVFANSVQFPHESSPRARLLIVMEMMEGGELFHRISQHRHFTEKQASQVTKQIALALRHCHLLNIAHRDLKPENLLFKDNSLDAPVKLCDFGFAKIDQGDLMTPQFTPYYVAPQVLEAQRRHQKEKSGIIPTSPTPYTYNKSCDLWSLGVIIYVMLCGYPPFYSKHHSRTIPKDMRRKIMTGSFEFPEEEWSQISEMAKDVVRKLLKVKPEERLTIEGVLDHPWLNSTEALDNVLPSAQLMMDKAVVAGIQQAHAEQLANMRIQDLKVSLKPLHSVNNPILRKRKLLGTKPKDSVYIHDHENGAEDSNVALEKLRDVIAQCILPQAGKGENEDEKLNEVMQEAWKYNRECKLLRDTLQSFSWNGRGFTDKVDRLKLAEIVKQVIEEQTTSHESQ

[15] = molecular target: T2, MAP kinase-activated protein kinase 5 (Homo sapiens); conditions: at 1 µM
[16] = molecular target: Serine/threonine-protein kinase SIK1 (Homo sapiens) (UniProt P57059); conditions: at 0.1 µM
Chain of Serine/threonine-protein kinase SIK1 (Homo sapiens) (P57059 whole entry): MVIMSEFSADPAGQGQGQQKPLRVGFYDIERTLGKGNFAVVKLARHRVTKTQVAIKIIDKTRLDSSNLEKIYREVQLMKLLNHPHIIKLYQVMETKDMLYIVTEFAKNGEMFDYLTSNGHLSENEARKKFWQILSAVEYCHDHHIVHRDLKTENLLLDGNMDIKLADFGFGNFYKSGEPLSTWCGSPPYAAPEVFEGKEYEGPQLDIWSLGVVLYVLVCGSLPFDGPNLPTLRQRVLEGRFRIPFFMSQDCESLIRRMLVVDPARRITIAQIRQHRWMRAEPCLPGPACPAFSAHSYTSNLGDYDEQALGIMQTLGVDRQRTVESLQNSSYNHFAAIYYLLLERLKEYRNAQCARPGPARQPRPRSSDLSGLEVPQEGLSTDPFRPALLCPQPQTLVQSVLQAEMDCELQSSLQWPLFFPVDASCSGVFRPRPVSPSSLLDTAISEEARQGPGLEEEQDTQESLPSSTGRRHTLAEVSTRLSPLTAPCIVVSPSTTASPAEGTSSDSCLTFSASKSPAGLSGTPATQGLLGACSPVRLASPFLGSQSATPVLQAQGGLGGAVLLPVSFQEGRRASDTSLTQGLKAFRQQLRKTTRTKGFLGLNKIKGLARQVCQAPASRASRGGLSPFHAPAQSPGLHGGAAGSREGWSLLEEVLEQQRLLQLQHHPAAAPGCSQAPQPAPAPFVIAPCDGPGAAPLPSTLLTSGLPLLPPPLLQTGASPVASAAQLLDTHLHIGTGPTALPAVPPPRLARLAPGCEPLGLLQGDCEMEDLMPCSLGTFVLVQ

[17] = molecular target: Serine/threonine-protein kinase SIK1 (Homo sapiens) (UniProt P57059); conditions: at 1 µM
[18] = molecular target: Serine/threonine-protein kinase SIK2 (Homo sapiens) (UniProt Q9H0K1); conditions: at 0.1 µM
Chain of Serine/threonine-protein kinase SIK2 (Homo sapiens) (Q9H0K1 whole entry, looked up): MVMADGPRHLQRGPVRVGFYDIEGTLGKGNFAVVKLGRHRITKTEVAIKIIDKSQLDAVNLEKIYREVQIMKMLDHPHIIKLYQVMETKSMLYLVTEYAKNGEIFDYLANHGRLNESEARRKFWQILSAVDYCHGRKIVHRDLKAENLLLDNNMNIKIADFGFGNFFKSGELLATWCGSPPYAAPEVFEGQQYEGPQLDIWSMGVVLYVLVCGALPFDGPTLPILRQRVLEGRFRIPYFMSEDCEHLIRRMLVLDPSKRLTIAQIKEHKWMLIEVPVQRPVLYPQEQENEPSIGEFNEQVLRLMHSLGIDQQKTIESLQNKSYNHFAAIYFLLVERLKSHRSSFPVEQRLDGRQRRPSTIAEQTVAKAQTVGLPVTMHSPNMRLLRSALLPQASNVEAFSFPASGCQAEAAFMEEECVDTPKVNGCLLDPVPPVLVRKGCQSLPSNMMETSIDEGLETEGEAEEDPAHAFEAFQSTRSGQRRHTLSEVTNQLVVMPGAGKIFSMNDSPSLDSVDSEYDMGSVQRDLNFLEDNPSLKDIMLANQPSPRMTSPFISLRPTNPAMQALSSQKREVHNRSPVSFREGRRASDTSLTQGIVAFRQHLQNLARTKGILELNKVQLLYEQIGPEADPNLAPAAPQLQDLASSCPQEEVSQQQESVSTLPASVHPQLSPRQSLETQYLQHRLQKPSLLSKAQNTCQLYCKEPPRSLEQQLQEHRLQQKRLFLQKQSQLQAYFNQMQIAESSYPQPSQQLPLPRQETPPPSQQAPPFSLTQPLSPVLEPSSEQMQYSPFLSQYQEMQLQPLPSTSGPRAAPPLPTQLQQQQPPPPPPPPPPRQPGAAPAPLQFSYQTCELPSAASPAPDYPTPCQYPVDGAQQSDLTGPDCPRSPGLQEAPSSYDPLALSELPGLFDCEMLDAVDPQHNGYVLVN

[19] = molecular target: Serine/threonine-protein kinase SIK2 (Homo sapiens) (UniProt Q9H0K1); conditions: at 1 µM
[20] = molecular target: T3, Serine/threonine-protein kinase TBK1 (Homo sapiens) (UniProt Q9UHD2); conditions: at 0.1 µM;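 also: values are the mean TBK1 inhibition, taken from the GSK PKIS screening data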
T3 sequence (whole entry): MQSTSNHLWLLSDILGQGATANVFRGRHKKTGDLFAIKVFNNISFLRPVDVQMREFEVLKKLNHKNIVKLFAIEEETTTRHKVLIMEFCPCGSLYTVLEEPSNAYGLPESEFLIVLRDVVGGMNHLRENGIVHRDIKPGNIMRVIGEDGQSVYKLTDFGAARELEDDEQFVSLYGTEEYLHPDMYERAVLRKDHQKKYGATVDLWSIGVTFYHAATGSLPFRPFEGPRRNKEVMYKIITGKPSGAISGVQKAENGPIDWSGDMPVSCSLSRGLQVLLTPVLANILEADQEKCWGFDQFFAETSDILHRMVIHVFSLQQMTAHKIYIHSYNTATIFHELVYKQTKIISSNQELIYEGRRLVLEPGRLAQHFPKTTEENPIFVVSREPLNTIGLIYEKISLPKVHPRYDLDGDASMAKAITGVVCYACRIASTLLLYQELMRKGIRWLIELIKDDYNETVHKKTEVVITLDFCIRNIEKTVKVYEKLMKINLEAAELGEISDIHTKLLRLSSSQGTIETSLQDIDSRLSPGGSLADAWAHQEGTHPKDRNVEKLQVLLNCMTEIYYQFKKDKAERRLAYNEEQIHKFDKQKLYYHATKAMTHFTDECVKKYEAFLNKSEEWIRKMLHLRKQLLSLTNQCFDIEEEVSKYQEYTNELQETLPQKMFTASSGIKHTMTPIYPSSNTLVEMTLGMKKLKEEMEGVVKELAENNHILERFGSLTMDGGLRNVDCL

Chain of Serine/threonine-protein kinase MARK2 (Homo sapiens) (Q7KZI7 whole entry, the tested form may be a part): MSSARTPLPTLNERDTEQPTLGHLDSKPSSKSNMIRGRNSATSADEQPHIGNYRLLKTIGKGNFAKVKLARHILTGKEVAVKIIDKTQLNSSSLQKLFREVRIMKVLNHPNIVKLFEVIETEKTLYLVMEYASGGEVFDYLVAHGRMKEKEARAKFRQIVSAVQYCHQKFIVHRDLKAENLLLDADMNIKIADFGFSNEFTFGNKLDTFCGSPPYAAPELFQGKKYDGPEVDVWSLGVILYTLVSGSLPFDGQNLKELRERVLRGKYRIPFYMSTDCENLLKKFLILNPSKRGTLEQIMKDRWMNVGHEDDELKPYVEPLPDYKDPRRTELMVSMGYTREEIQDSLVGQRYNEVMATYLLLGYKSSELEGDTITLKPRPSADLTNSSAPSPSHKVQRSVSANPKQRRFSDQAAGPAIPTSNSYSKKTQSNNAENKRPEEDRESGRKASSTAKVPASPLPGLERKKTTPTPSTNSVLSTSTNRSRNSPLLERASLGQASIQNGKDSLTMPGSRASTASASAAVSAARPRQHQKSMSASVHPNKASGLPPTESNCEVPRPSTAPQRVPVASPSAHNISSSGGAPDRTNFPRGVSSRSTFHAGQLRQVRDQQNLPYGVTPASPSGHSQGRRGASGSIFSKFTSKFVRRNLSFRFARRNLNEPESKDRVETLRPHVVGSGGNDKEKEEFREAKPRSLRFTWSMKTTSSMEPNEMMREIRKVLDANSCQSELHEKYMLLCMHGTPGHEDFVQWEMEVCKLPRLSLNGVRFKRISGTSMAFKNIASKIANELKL
Chain of PAS domain-containing serine/threonine-protein kinase (Homo sapiens) (Q96RG2 whole entry, the tested form may be a part, canonical isoform): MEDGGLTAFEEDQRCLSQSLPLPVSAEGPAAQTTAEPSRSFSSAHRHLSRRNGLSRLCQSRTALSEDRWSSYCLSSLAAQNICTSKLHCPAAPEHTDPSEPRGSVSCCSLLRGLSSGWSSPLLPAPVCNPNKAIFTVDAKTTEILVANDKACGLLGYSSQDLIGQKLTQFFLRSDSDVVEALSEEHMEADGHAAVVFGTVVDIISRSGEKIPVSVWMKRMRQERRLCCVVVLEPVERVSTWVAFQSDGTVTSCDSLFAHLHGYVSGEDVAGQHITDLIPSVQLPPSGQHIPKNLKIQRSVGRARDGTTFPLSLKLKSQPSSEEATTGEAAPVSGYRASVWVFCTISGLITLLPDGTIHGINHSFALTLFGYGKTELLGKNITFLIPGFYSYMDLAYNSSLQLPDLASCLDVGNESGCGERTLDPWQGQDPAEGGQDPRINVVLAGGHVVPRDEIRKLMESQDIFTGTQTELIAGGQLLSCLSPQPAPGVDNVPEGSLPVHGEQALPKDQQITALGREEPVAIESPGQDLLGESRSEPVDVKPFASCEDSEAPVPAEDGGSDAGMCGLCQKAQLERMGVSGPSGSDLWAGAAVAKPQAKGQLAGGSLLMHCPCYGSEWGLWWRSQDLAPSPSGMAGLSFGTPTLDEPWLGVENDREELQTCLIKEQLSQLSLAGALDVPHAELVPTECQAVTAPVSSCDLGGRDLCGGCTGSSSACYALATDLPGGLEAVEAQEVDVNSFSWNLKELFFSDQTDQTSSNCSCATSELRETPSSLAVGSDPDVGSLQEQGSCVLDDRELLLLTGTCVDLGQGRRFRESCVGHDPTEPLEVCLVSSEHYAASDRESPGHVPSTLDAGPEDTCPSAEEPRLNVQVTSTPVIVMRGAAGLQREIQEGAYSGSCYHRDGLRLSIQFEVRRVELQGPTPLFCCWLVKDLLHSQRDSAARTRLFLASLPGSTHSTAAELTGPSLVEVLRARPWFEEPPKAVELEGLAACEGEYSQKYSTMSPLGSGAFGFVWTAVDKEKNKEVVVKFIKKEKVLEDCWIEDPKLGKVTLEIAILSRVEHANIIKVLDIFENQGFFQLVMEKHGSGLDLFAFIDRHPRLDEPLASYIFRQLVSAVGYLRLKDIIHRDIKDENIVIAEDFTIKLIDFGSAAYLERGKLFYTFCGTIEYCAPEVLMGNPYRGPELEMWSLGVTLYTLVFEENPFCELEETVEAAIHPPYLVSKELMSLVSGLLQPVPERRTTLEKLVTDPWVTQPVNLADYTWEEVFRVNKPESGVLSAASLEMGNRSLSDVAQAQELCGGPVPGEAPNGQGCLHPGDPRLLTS

CCNC(=O)O[C@H]1CN[C@H](C#Cc2cc3ncnc(Nc4ccc(OCc5cccc(F)c5)c(Cl)c4)c3s2)C1
inhibition [1]: 2.03% | inhibition [2]: 0.27% | inhibition [3]: -1.53% | inhibition [4]: 0.81% | inhibition [5]: 0.44% | inhibition [6]: 3.66% | inhibition [7]: 0.88% | inhibition [8]: 0.78% | inhibition [9]: 0.26% | inhibition [10]: -0.1% | inhibition [11]: -0.15% | inhibition [12]: -0.41% | inhibition [13]: -2.78% | inhibition [14]: 0.89% | inhibition [15]: 0.04% | inhibition [16]: 9.17% | inhibition [17]: 7.09% | inhibition [18]: 4.37% | inhibition [19]: 4.15% | inhibition [20]: 1.48%

NS(=O)(=O)c1ccc(Nc2ncc(-c3ccccc3)o2)cc1
inhibition [1]: 7.59% | inhibition [2]: -0.04% | inhibition [3]: -0.31% | inhibition [4]: 3.92% | inhibition [5]: 18.4% | inhibition [6]: 4.88% | inhibition [7]: 7.08% | inhibition [8]: 0.17% | inhibition [9]: 0.64% | inhibition [10]: -0.58% | inhibition [11]: 0.32% | inhibition [12]: -0.13% | inhibition [13]: 0.88% | inhibition [14]: 1.46% | inhibition [15]: 1.61% | inhibition [16]: 6.09% | inhibition [17]: 9.25% | inhibition [18]: 6.43% | inhibition [19]: 18.9% | inhibition [20]: 3.13%

CN1CCC(n2cnc(-c3ccc(F)cc3)c2-c2ccnc(Nc3ccccc3)n2)CC1
inhibition [1]: -0.33% | inhibition [2]: -0.38% | inhibition [3]: 2.19% | inhibition [4]: 3.44% | inhibition [5]: 4.79% | inhibition [6]: 3.49% | inhibition [7]: 2.68% | inhibition [8]: 0.38% | inhibition [9]: 2.62% | inhibition [10]: -0.56% | inhibition [11]: 0.35% | inhibition [12]: 1.06% | inhibition [13]: 5.66% | inhibition [14]: 1.06% | inhibition [15]: 1.42% | inhibition [16]: 3.13% | inhibition [17]: 4.66% | inhibition [18]: 7.17% | inhibition [19]: 22.9% | inhibition [20]: 0.4%

Nc1nc(-c2ccc(F)cc2)c(-c2ccc3ncccc3n2)s1
inhibition [1]: 0.96% | inhibition [2]: 0.84% | inhibition [3]: -0.64% | inhibition [4]: 4.41% | inhibition [5]: 7.81% | inhibition [6]: 6.3% | inhibition [7]: 5.79% | inhibition [8]: 0.35% | inhibition [9]: 2.38% | inhibition [10]: 0.17% | inhibition [11]: 0.96% | inhibition [12]: 0.41% | inhibition [13]: 2.02% | inhibition [14]: 1.52% | inhibition [15]: 2.44% | inhibition [16]: 11.6% | inhibition [17]: 7.23% | inhibition [18]: 8.76% | inhibition [19]: 11.6% | inhibition [20]: 3.41%

N#Cc1c(NC(=O)c2ccc(F)cc2)sc2c1CCCC2
inhibition [1]: 0% | inhibition [2]: -0.36% | inhibition [3]: 0.96% | inhibition [4]: 1.21% | inhibition [5]: 2.76% | inhibition [6]: 1% | inhibition [7]: 1.36% | inhibition [8]: -1.04% | inhibition [9]: -0.95% | inhibition [10]: -0.39% | inhibition [11]: -0.05% | inhibition [12]: 0.71% | inhibition [13]: 1.6% | inhibition [14]: 0.52% | inhibition [15]: -0.3% | inhibition [16]: 1.57% | inhibition [17]: 3.96% | inhibition [18]: -1.57% | inhibition [19]: 8.23% | inhibition [20]: 0.78%

CN(C)CCOc1ccc(-c2nc(-c3ccncc3)c(-c3ccc4c(c3)CC/C4=N\O)[nH]2)cc1
inhibition [1]: 0.92% | inhibition [2]: -0.26% | inhibition [3]: 0.36% | inhibition [4]: 1.18% | inhibition [5]: 7.7% | inhibition [6]: 3.65% | inhibition [7]: 5.28% | inhibition [8]: 1.13% | inhibition [9]: 1.48% | inhibition [10]: -0.23% | inhibition [11]: 0.05% | inhibition [12]: -0.36% | inhibition [13]: 2.58% | inhibition [14]: 1.42% | inhibition [15]: 1.59% | inhibition [16]: 2.53% | inhibition [17]: 3.64% | inhibition [18]: 6.15% | inhibition [19]: 2.63% | inhibition [20]: 1.69%

N#Cc1c(NC(=O)CN2CCOCC2)sc2c1CCCC2
inhibition [1]: 1.25% | inhibition [2]: 0.47% | inhibition [3]: 0.86% | inhibition [4]: 6% | inhibition [5]: 9.65% | inhibition [6]: 5.37% | inhibition [7]: 6.47% | inhibition [8]: 0.03% | inhibition [9]: 0.16% | inhibition [10]: 0.29% | inhibition [11]: 1.1% | inhibition [12]: 0.45% | inhibition [13]: 1.12% | inhibition [14]: 1.41% | inhibition [15]: 2.49% | inhibition [16]: 0.17% | inhibition [17]: 6.91% | inhibition [18]: 5.2% | inhibition [19]: 8.69% | inhibition [20]: 1.76%
